Data reported in PubChem BioAssay (EPA / NIEHS).
The source made the active and inactive calls. Rule for the calls: active = hit-call score of the fitted dose curve at least 0.9, where 1 is the maximum; inactive = score below 0.9.

These compounds were tested on Interferon-gamma inducible Protein 10 (IP10), CXCL10 (gene 3627) (assay: BSK_BE3C_IP10: BioMAP Diversity Plus: BE3C Assay for Interferon-gamma inducible Protein 10 (IP10) Biomarker Activity (AID 2283034)). Conditions: primary human bronchial epithelial cells; actives raise or lower the signal.
Procedure: BSK_BE3C is a cell-based, multiplexed-readout assay that uses bronchial epithelial cell, a human lung primary cell, with measurements taken at 24 hours after chemical dosing in a 96-well plate.BSK_BE3C_IP10 is an assay component measured in the BSK_BE3C assay. It measures IP-10 antibody related to regulation of gene expression using ELISA technology.Data from the assay component BSK_BE3C_IP10 was analyzed into 1 assay endpoint. This assay endpoint, BSK_BE3C_IP10, was analyzed with bidirectional fitting relative to DMSO as the negative control and baseline of activity. Using a type of binding reporter, gain or loss-of-signal activity can be used to understand changes in the signaling as they relate to the gene CXCL10. Furthermore, this assay endpoint can be referred to as a primary readout, because this assay has produced multiple assay endpoints where this one serves a signaling function. To generalize the intended target to other relatable targets, this assay endpoint is annotated to the cytokine intended target family, where the subfamily is chemotactic factor.
The levels of cell surface (or secreted, indicated by the prefix "s") biomarker endpoints were measured by ELISA. Overt cytotoxicity to cells in confluent adherent cultures (all systems other than the BT system) was assessed by measuring total protein levels using sulforhodamine B (SRB) staining in parallel cultures at the time of biomarker measurements, indicated as SRB endpoints. For proliferation assays for adherent cell types, individual cell types are cultured at sub-confluence and relative cell numbers quantified by SRB staining at time points optimized for each system (48 h: 3C and CASM3C systems; 72 h: BT and HDF3CGF systems; 96 h: SAg system). SRB was performed by staining cells with 0.1% SRB after fixation with 10% TCA and reading wells at 560 nm.Viability and proliferation of PBMC (T cells) was quantified by Alamar Blue reduction for the SAg and BT systems. For PBMC viability (referred to as PBMC Cytotoxicity within the assay endpoint names), cells were plated (75,000/well in a 96-well plate) and then chemical samples added for 1 h before addition of activators, SEB and TSST-1 (20 ng/mL final concentration each). Cells were incubated for 90 h. Then, Alamar Blue (20 uL/well) (Invitrogen, Cat DAL1100) was added for 6 h, and the plates were read with a fluorescence microplate reader at 546/580 nm (excitation/emission). For PBMC proliferation, cells were plated and activated as above but incubated for only 16 h prior to addition of Alamar Blue. Plates were read after 6 h.
`c1ccc2ncccc2c1` was tested, and the outcome was “inactive”. `C[Si](C)(C)C(F)(F)C(F)(F)C(F)(F)F` was tested, and the outcome was “inactive”. For `CCOC(N)=O`, the outcome was “inactive”. For `FC(F)(F)COC(OCC(F)(F)F)OCC(F)(F)F`, the outcome was “inactive”. With `CCCCCCCCCCCCCCO` the outcome was “inactive”. With `O=C(O)[C@H](O)[C@@H](O)C(=O)O` the outcome was “inactive”. For `C=CN1CCCC1=O`, the outcome was “inactive”. `CCCC(CCC)C(=O)O` was tested, and the outcome was “inactive”. `FC(F)=C(F)C(F)(F)C(F)(F)C(F)(F)C(F)(F)C(F)(F)C(F)(F)F` was tested, and the outcome was “inactive”. `CCCCOC(=O)c1ccccc1` was tested, and the outcome was “inactive”. `CC(C)C(=O)Nc1ccc([N+](=O)[O-])c(C(F)(F)F)c1` was tested, and the outcome was “inactive”. For `c1ccc2c(c1)-c1cccc3c1c-2cc1ccccc13`, the outcome was “inactive”. With `Cc1nc(-c2ccccn2)ncc1C(=O)Nn1cc(C)c2cc(F)ccc21` the outcome was “inactive”. In the case of `c1ccc(C(O[C@@H]2CCCN(CCc3ccc4c(c3)OCO4)C2)c2ccccc2)cc1`, the outcome is reported as “inactive”. For `COCc1nnc(-c2ccc[n+]([O-])c2)n1-c1c(Cl)c(Cl)cc2[nH]c(=O)c(=O)[nH]c12`, the outcome was “inactive”. In the case of `NC(N)=O`, the outcome is reported as “inactive”. `NC(=O)N(O)[C@@H]1COc2cc(OCc3ccccc3)ccc21` was tested, and the outcome was “inactive”. `OCCC(F)(F)C(F)(F)C(F)(F)C(F)(F)F` was tested, and the outcome was “inactive”. For `O=S(=O)(O)CCC(F)(F)C(F)(F)C(F)(F)C(F)(F)C(F)(F)C(F)(F)F`, the outcome was “inactive”. In the case of `Cn1cc[nH]c1=S`, the outcome is reported as “inactive”. In the case of `OCc1ccccc1`, the outcome is reported as “inactive”. With `OCc1c[nH]c2ccccc12` the AC50 was 5.95 µM (active). `CC(C)CCCCCCOC(=O)C1CCCCC1C(=O)OCCCCCCC(C)C` (stereo not given) was tested, and the outcome was “inactive”. In the case of `OC[C@H]1O[C@@H]2O[C@H]3[C@H](O)[C@@H](O)[C@@H](O[C@H]4[C@H](O)[C@@H](O)[C@@H](O[C@H]5[C@H](O)[C@@H](O)[C@@H](O[C@H]6[C@H](O)[C@@H](O)[C@@H](O[C@H]7[C@H](O)[C@@H](O)[C@@H](O[C@H]1[C@H](O)[C@H]2O)O[C@@H]7CO)O[C@@H]6CO)O[C@@H]5CO)O[C@@H]4CO)O[C@@H]3CO`, the outcome is reported as “inactive”. With `O=C(O)c1cccc(C(=O)O)c1` the outcome was “inactive”. With `CCCCCCCCCCCCCCCCOS(=O)(=O)O` the AC50 was 10.5 µM (active). With `CCCc1ccccc1` the outcome was “inactive”. In the case of `CC[C@H](C)C(=O)O[C@H]1C[C@H](O)C=C2C=C[C@H](C)[C@H](CC[C@@H](O)C[C@@H](O)CC(=O)O)[C@H]21`, the outcome is reported as “inactive”. `C[C@]12C=CC(=O)C=C1CC[C@H]1[C@@H]3C[C@@H](O)[C@](O)(C(=O)CO)[C@@]3(C)C[C@H](O)[C@@]12F` was tested, and the outcome was “inactive”. In the case of `OC(Cn1cncn1)(Cn1cncn1)c1ccc(F)cc1F`, the outcome is reported as “inactive”. With `O=S(=O)(O)c1ccc(N=Nc2c(O)ccc3cc(S(=O)(=O)O)ccc23)cc1` the outcome was “inactive”. `CCCCCCCCN(C)C` was tested, and the outcome was “inactive”. In the case of `NNC(=O)c1ccncc1`, the outcome is reported as “inactive”. `NC(=O)NN=Cc1ccc([N+](=O)[O-])o1` was tested, and the outcome was “inactive”. For `CCCCN1C(=O)[C@@H]([C@H](O)C2CCCCC2)NC(=O)C12CCN(Cc1ccc(Oc3ccc(C(=O)O)cc3)cc1)CC2`, the outcome was “inactive”. With `Nc1ccn([C@@H]2O[C@H](CO)[C@@H](O)[C@@H]2O)c(=O)n1` the outcome was “inactive”. For `CCCCCCCCCC`, the outcome was “inactive”. `OCC(CO)(CO)CO` was tested, and the outcome was “inactive”. With `O=C(NO)C1(NS(=O)(=O)c2ccc(Oc3ccc(F)cc3)cc2)CCOCC1` the outcome was “inactive”. In the case of `CCCCC(CC)C(=O)OCCOCCOCCOC(=O)C(CC)CCCC` (stereo not given), the outcome is reported as “inactive”.
